Compound activity from PubChem.
Peg3 promoter: reduces Peg3 promoter-driven luciferase expression in HeLa. hit rate 1.7% among 360,000. HeLa PEG-Prom luciferase reporter, luminescence, overnight. inhibition, % at 20 µM;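 active = inhibition of at least 50% at 20 µM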
CF NFkB inh: inhibitors of cystic fibrosis induced NF-kB | KKLEB NF-kB-GFP reporter, PAF-induced, GFP fluorescence overnight | inhibition, % at 5 µM | hit rate 0.86% among 360,000;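 active = at least 50% inhibition at 5 µM, scaled per plate between neutral and stimulator controls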;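 note: PAF is a Pseudomonas aeruginosa culture filtrate used as stimulus; plate controls were PAF-stimulated DMSO wells for no effect and unstimulated DMSO wells for full effect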
MITF TRPM1 inh: reduces MITF-dependent TRPM1 promoter luciferase signal. SK-MEL-5 TRPM1 promoter luciferase, 24 h. inhibition, % at 12.5 µM. hit rate 0.83% among 330,000;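 active = mean inhibition across replicates of 60% or more, whatever share of single replicates reaches that level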
KKLEB tox: CF airway cell cytotoxicity counter-screen; KKLEB CF airway cells viability, ATPlite luminescence, overnight; stronger effect = lower value; cells stimulated with P. aeruginosa culture filtrate; activity change (cytotoxicity), % at 5 µM; hit rate 0.36% among 360,000; AID 602141;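 active = corrected activity change at or below -50% at 5 µM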
HIF-2a inh: blocks HIF-2a reporter activity. 786-0 RCC cells HIF-2a reporter, luciferase luminescence, overnight. inhibition, % at 18.8 µM. hit rate 0.72% among 360,000;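 active = inhibition of the luminescence signal of 40% or more relative to plate controls, in a single-dose primary screen at 18.75 µM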
CHOP inhibitor: CHOP inhibition in unfolded protein response | CHO-K1 CHOP-promoter luciferase, tunicamycin-induced, 15-18 h | inhibition, % at 10 µM | hit rate 3.8% among 220,000;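 active = compounds that reduced the stress-induced luciferase reporter signal by more than about 70% of percent inhibition, limit read from the data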;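 note: 0% = tunicamycin plus vehicle and 100% = wells without tunicamycin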
Active calls of the source: *; ? = inconclusive; . = no result given. An excerpt weighted towards active compounds, which were near 4.3% of everything screened.

SMILES	Peg3 promoter	CF NFkB inh	MITF TRPM1 inh	KKLEB tox	HIF-2a inh	CHOP inhibitor
O=C1/C(=C/c2ccccc2)CN(C(=O)CCN2CCOCC2)C/C1=C\c1ccccc1	96*	90*	101*	9	85*	.
CCOC(=O)C1CCN(C(=O)c2c(C)oc3c2C(=O)c2ccccc2C3=O)CC1	16	62*	.	-7	15	-32
CCCOc1ccccc1Cn1c(=O)oc2ccc(C)cc21	10	8	6	-4	19	81*
O=C(CSc1nc(-c2ccco2)cc(C(F)(F)F)n1)Nc1ccccc1C(F)(F)F	38	15	11	-11	6	77*
C[C@H](O)[C@@H]1CN2CCc3c([nH]c4ccccc34)[C@@H]2C[C@@H]1N(C)C(=S)Nc1ccc(C#N)cc1	16	-19	.	6	-3	.
O=[N+]([O-])c1nn(-c2ccc3c(c2)OCCO3)n(O)c1=NC1CCCC1	-135	2	-31	10	-98	44
COc1ccc2nc3cc(Cl)ccc3c(Nc3cc(C(C)C)c(O)cc3C)c2c1	105*	38	10	-56*	-4	10
CC1(C(=O)O)CCCN(C(=O)c2cccnc2Oc2ccccc2)C1 (stereo unspecified)	-9	1	.	0	7	.
O=C1/C(=C\c2cc([N+](=O)[O-])ccc2O)SC(=S)N1Cc1ccc(Cl)cc1	97*	11	7	-41	-18	.
C[C@H](CO)N1C[C@H](C)[C@@H](CN(C)C(=O)Nc2ccc(C(F)(F)F)cc2)Oc2c(NC(=O)Nc3ccc4c(c3)OCO4)cccc2C1=O	-8	-53	11	20	-1	.
CCNC(=O)C1CCCN(C(=O)c2cccc(C(F)(F)F)c2)CC1 (stereo unspecified)	-2	-6	.	15	9	.
C[C@]12C=CC(=O)C=C1CC[C@@H]1[C@@H]2[C@@H](O)C[C@@]2(C)[C@H]1CC[C@]2(O)C(=O)COC(=O)CCC(=O)O	12	56*	-5	16	32	15
Cc1ccsc1C(=O)NNC(=O)c1ccncc1	-19	14	-19	8	-10	.
O=C(CCN1C(=O)/C(=C/c2cccc(Br)c2)SC1=S)Nc1cccnc1	-6	4	-9	11	5	87*
NC(=O)c1sc2nc(N3CCCCC3)c3c(c2c1N)CCCC3	14	5	1	5	22	92*
CCOc1ccc(NC(=S)NC(=O)/C=C/c2ccc(OC)c(OC)c2)c([N+](=O)[O-])c1	42	8	57	-2	0	81*
CN(Cc1ccccc1)C1=CC(=[N+]2CCCCC2)CC(C)(C)C1	18	41	77*	-18	14	33
CCOC(=O)c1csc(NC(=O)c2ccc3c(c2)OCCO3)n1	-132	-24	-31	9	-11	.
CCOc1ccc(C(=O)NCC2CCCN2S(=O)(=O)c2cccs2)cc1 (stereo unspecified)	-16	-1	4	18	-4	.
C=CCn1c(SCC(=O)NCC2CCCO2)nc2scc(-c3ccco3)c2c1=O (stereo unspecified)	-2	-1	-10	-4	1	41
C=CCN1C(=O)N/C(=C/c2ccc(N3CCOCC3)o2)C1=O	.	.	.	.	.	94*
O=C(CN1/C(=C(/O)c2ccccc2)C(=O)c2ccccc2S1(=O)=O)c1ccccc1	11	-9	8	3	4	96*
Cc1ccc(C2(C)NC(=O)N(CC(=O)NCc3cccc(Cl)c3)C2=O)cc1 (stereo unspecified)	13	-3	7	10	9	.
S=C(c1ccc(-c2cc(Cl)ccc2Cl)o1)N1CCOCC1	-30	12	-9	-8	-48	70*
Cc1cccc(C)c1NC(=O)C1(N(Cc2ccco2)C(=O)CC2NC(=O)NC2=O)CCCCC1 (stereo unspecified)	10	-7	4	2	14	77*
SMILES	Peg3 promoter	CF NFkB inh	MITF TRPM1 inh	KKLEB tox	HIF-2a inh	CHOP inhibitor
Cc1ccc2c(c1)c1c(n2CC(O)Cn2nc(C)c(Br)c2C)C(=O)CCC1 (stereo unspecified)	-11	9	-8	-4	10	72*
c1ccc2c(c1)Nc1cc3ccccc3cc1S2	-149	-1	-60	10	-143	-8
O=C(COC(=O)c1ccc(OC(F)F)cc1)NCCC1=CCCCC1	-5	11	1	-4	7	.
S=C1Nc2ccccc2CS1	5	-15	.	-1	12	.
CCOC(=O)n1c(=O)n(Cc2ccc(Cl)cc2Cl)c2ccccc21	12	3	-2	8	7	81*
CCCc1nc2ccc(C)cn2c1Cc1ccc(C)cc1	-331	8	.	-9	-228	.
COCCNc1nc(NCc2cccc(OC)c2)c2sc(-c3ccccc3)cc2n1	57*	1	.	-7	-43	.
COC(=O)c1cccc(NC(=O)c2cccnc2C(=O)O)c1C	-8	4	8	0	13	-3
Cc1ccc(N2CC(C(=O)N3CCN(Cc4ccc5c(c4)OCO5)CC3)CC2=O)cc1 (stereo unspecified)	4	-6	7	1	-3	.
Cc1ccc(-c2nc(CS(=O)(=O)CC(=O)N3CCc4ccccc4C3)c(C)o2)cc1	25	8	.	16	-1	72*
Cc1cc(/C=C2\Cc3ccccc3C2=O)c(C)n1-c1ccccc1	49	-15	44	-35	44*	89*
Cc1ccc(NC(=O)Cc2ccc3c(c2)CCCC3)cc1C	-30	-5	-2	6	-77	72*
Cc1ccc(C(=O)NCCN2C3=NC[C@@H](Cc4ccccc4)N3C[C@H]2Cc2ccc(O)cc2)cc1Br	79*	-2	-13	5	6	18
Cc1ccc(-c2nc3ccccc3o2)cc1NC(=O)Cc1cccs1	12	6	0	4	5	80*
NC(=O)c1ccsc1NC(=O)c1ccc2c(c1)CCCC2	-125	-17	12	-58*	-158	33
COc1ccc(-c2sc3cc4c(cc3c2-c2ccc(OCCN3CCOCC3)cc2)OCO4)cc1	17	38	-10	-11	-5	.
Cc1nn(CC(=O)NCCCN2CCC(Cc3ccccc3)CC2)c(=O)c2cc(-c3ccccc3)nn12	100*	20	?	-11	-30	.
O=C(Nc1c(C(=O)c2ccccc2)oc2ccccc12)c1cc(-c2ccccc2O)n[nH]1	3	-2	0	-2	4	90*
CCCC(O)(c1ccc(Cl)cc1)C(CN1CCOCC1)c1ccccc1 (stereo unspecified)	57*	-1	3	2	2	90*
Cc1ccc(NC(=O)C(c2ccccc2)N2CCN(C(=O)c3ccco3)CC2)cc1Cl (stereo unspecified)	-1	10	-14	-6	-27	.
O=[N+]([O-])c1ccc2[nH]cc(S(=O)(=O)N3CCN(c4cccc(Cl)c4)CC3)c2c1	60*	13	0	1	7	.
